Consider 1 compound from ChEMBL document CHEMBL2218924, “A broad activity screen in support of a chemogenomic map for kinase signalling research and drug discovery” (Biochem J, 2013).

In test [1] the target is Tyrosine-protein kinase SYK (Homo sapiens) (UniProt P43405). The note with it: at 10 µM.
Test [2] deals with T1, Mitogen-activated protein kinase kinase kinase 7 (Homo sapiens) (UniProt O43318).
T1 sequence (whole entry): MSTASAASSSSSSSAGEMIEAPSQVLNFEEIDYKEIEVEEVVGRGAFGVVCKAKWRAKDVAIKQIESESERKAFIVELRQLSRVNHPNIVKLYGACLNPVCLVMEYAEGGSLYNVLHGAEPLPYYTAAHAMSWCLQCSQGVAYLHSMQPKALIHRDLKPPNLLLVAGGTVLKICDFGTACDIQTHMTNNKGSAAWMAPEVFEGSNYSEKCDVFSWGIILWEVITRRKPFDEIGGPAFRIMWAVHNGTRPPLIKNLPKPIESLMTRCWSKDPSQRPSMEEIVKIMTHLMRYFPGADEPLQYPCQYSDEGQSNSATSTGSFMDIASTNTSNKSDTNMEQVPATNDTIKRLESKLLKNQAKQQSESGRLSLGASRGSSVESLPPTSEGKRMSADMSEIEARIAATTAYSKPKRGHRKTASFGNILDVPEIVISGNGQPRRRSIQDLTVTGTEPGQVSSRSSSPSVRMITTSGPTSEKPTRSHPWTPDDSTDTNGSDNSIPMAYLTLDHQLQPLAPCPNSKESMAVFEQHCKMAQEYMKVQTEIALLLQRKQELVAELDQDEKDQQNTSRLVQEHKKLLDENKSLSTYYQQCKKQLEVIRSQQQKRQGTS
The note with it: at 1 µM.

The target of test [3] is T1, Mitogen-activated protein kinase kinase kinase 7 (Homo sapiens). The note with it: at 10 µM.
Test [4] concerns the target T2, Serine/threonine-protein kinase TBK1 (Homo sapiens) (UniProt Q9UHD2).
T2 sequence (whole entry): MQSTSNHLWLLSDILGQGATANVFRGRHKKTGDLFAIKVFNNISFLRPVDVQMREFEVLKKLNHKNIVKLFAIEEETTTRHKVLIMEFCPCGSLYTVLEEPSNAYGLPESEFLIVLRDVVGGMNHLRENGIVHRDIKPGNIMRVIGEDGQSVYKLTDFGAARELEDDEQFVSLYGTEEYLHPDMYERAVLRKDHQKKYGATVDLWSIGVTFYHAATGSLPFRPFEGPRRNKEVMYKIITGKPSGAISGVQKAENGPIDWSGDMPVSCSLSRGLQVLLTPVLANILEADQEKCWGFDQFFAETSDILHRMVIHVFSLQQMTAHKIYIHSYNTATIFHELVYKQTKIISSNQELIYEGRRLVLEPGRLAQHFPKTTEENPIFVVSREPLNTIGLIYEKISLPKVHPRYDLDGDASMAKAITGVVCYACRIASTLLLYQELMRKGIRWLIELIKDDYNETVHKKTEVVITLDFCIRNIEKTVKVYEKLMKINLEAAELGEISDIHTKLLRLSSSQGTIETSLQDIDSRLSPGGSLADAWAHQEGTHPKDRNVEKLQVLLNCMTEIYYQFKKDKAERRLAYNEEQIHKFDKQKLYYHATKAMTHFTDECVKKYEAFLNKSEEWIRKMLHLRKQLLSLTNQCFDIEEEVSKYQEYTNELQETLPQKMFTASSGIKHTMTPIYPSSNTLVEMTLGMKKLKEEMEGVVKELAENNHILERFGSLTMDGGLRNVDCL
Conditions: at 1 µM.

The target of test [5] is T2, Serine/threonine-protein kinase TBK1 (Homo sapiens). Conditions: at 10 µM.
Test [6] deals with T3, TGF-beta receptor type-1 (Homo sapiens) (UniProt P36897).
T3 sequence (whole entry): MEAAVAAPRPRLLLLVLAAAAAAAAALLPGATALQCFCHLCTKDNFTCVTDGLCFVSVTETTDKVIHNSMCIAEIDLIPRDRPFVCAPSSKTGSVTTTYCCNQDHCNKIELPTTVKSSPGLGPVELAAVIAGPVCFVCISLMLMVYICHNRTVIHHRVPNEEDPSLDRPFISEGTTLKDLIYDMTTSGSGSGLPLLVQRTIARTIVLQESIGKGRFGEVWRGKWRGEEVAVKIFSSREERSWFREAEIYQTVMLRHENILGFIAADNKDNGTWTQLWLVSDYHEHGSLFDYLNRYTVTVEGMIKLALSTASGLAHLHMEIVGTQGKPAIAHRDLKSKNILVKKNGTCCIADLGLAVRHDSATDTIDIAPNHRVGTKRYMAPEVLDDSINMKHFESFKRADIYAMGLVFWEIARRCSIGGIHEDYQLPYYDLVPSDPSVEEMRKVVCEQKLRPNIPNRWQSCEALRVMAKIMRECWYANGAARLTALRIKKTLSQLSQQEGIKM
Conditions: at 1 µM.

Turning to `O=C(Nc1nc2ccccc2n1CCN1CCOCC1)c1cccc([N+](=O)[O-])c1`, the residual activity was found to be 84% in test [1]; 78% in test [2]; 74% in test [3]; 73% in test [4]; 60% in test [5]; 76% in test [6].
